MCF10A rerep: DNA re-replication induction in MCF 10a cells; MCF 10A DNA re-replication, Hoechst nuclear intensity, 48 h; Potency, µM (highest dose often 46.1 µM), without a hit: top-dose activity, positive = re-replication, most hits filed as activators; hit rate 2.9% among 350,000; AID 624296; further: % of control where 0% means no effect; nearly all actives have a fitted effect of over 50% in size
PINK1 modulator: PINK1 expression modulation; hit rate 0.2% among 410,000; PINK1 immunofluorescence, high-content cytometry, 24 h; Potency, µM (titrated, usually from 76.6 µM), without a hit: at the highest dose activation (PINK1 increase), hits mostly activators; active means well fitted activation curve with a large enough effect; inconclusive means small, poorly fitted or top-dose-only effect; cell line not stated here; further: % of control where 0% means no effect; nearly all actives have a fitted effect of over 65% in size
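Stable cell line treated 24 h with compounds at 5 concentrations (CCCP controls), then fixed and immunostained for PINK1 plus nuclear and cell stains; PINK1 immunofluorescence quantified by laser-scanning microplate cytometry.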
SW480 rereplic: inducers of DNA re-replication in SW480 colon cancer cells; SW480 DNA re-replication, Hoechst DNA content imaging, 48 h; Potency, µM (doses to about 46.1 µM), inactives show at the top dose re-replication activation, actives largely listed as activators; hit rate 1.8% among 340,000; AID 624297; further: % of control where 0% means no effect; nearly all actives have a fitted effect of over 55% in size
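Image-based read-out: total Hoechst fluorescence of nuclei (405 nm excitation, 500-530 nm emission), with hits raising the fraction of high-intensity nuclei. SW480 colon cells incubated 48 hr with compounds at 37 C.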
PTAP TSG101 blk: blocks PTAP/TSG101 interaction to inhibit HIV-1 budding; Q99816; 340,000 tested, under 10 active; Fluorescence polarization, FITC-PTAP peptide / Tsg101 binding; Potency, µM (highest dose often 115 µM), inactives show at the highest dose activity change, negative = inhibition, hits mostly inhibitors; active means well fitted inhibition curve with a large enough effect in the main read-out, with a control signal flat, not every such curve was filed as active; inconclusive means small, poorly fitted or top-dose-only effect, or effect the other way, or a change in a side signal; inactive means no such curve, though single readings can be large or run the other way; further: % of control where 0% means no effect
Target sequence (Q99816 whole entry, looked up): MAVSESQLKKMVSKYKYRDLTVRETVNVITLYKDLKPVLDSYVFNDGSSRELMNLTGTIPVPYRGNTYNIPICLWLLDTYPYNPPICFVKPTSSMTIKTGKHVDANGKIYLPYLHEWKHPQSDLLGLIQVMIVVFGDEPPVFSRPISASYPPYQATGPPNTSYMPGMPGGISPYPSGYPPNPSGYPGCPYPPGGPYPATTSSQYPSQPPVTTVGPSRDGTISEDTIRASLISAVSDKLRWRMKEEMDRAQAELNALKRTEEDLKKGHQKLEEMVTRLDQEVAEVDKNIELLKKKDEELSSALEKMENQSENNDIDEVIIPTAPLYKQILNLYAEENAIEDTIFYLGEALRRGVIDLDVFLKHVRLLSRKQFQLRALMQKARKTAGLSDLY
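Fluorescence anisotropy tracks displacement of a FITC-tagged PTAP peptide (50 nM) from the Tsg101 binding domain (10 uM), following a 20 min room-temperature incubation at pH 7.5.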
KB-V1 cytotox: kills drug-selected multidrug resistant KB-V1 cells; AID 1347076; KB-V1 MDR cells viability, CellTiter-Glo, 72 h; hit rate 3.4% among 400,000; Potency, µM (top dose mostly 46.1 µM), actives largely listed as cytotoxic; further: on the % scale 0 is the no-effect control and ±100 the full control effect; nearly all actives have a fitted effect of over 60% in size
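In this primary screen, KB-V1 cells overexpressing P-gp are incubated with library compounds (lowest to highest concentration) for 72 h at 37 degrees C before a luminescent ATP viability read.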
KB-3-1 tox: kills parental KB-3-1 adenocarcinoma cells; KB-3-1 viability, CellTiter-Glo ATP luminescence, 72 h; Potency, µM (doses to about 46.1 µM), most hits filed as cytotoxic; hit rate 1.4% among 400,000; AID 1347075; further: on the % scale 0 is the no-effect control and ±100 the full control effect; nearly all actives have a fitted effect of over 60% in size
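Using CellTiter-Glo luminescence, growth of non-resistant KB-3-1 adenocarcinoma cells is assessed 72 h after pin-tool compound addition at 37 °C. Normalized responses across the concentration series yield fitted curves.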
* = called active by the depositor; i = inactive; ? = inconclusive; . = no result shown; [ ] = dose if it differs, or a comment. Rows were chosen to be rich in hits. Some 6.8% of all compounds tested hit in one or more screens of this group. Unless noted, the call rests on the fitted dose curve; in most records, active means well fitted curve in the direction sought with a large enough effect; inconclusive means small, poorly fitted or top-dose-only effect, or another doubt; inactive means no such curve, though single readings can be large; an effect the other way counts as inactive or inconclusive. Potency means the concentration at half of the fitted maximal effect.

SMILES	MCF10A rerep	PINK1 modulator	SW480 rereplic	PTAP TSG101 blk	KB-V1 cytotox	KB-3-1 tox
N#CC(C#N)=C(Nc1ccc(F)cc1)SCc1cccc(F)c1	23.1µM*	?	-31.9%	-18.8%	?	16.4µM*
COc1ccc(Nc2ncnc3c2cnn3Cc2ccccc2)cc1OC	14.7%	-1.6%[38.3 µM]	5.3%	-5.0%	18.4µM*	i
COc1ccc(/C=N/Nc2ccc(C(=O)O)cc2)c(OC)c1OC	11.8%	2.2%	-0.5%	-3.6%	i	i
O=C(O)CSc1nnc(-c2cccs2)n1-c1ccc(Cl)cc1	-3.4%	-0.9%	3.8%	-8.6%	i	i
Cc1ccc(N(C(=O)CCl)C(C(=O)NC2CCCCC2)c2cccnc2)cc1C (stereo not drawn)	7.31µM*	-0.8%	?	0.7%	3.66µM*	3.66µM*
Cc1ccc(/C=N/NC(=O)CCCOc2ccc(Cl)cc2Cl)cc1	14.6µM*	2.3%	?	-3.2%	?	?
Cc1ccc2nc(NC(=O)CCNS(=O)(=O)c3ccc(Br)s3)sc2c1	?	-5.9%[38.3 µM]	0.1%	-1.4%	18.4µM*	i
COc1cc2cc(CNc3ccccc3)c(=O)n(CC(=O)Nc3cc(C)cc(C)c3)c2cc1OC	.	0.5%	.	.	i	i
COC(=O)c1cnc(Oc2ccc(NC(=O)NC(=O)c3c(OC)cccc3OC)cc2)cc1C(F)(F)F	0.82µM*	4.2%	2.59µM*	-0.9%	2.31µM*	?
COc1ccccc1Nc1c2c(nc3ccccc13)CCC2	11.6µM*	?	14.6µM*	-0.5%	?	?
Cn1c(C2CCC2)nc2cc(C(=O)N3CCOc4ccccc4C3)cc(NC(=O)C3CCCO3)c21 (stereo not drawn)	.	0.5%	.	.	.	.
CCOC(=O)C1CCCN(C(=S)Nc2ccc(C)cc2C)C1 (stereo not drawn)	0.0%	-4.9%	0.7%	-7.2%	14.6µM*	i
CCn1cc(/C=N/NC(=O)c2cc3c(ccc4ccccc43)o2)c2ccccc21	?	8.5%	?	-1.6%	18.4µM*	?
COc1ccccc1C1CN(Cc2cccc3c2OCO3)Cc2ccccc2O1 (stereo not drawn)	.	-0.9%	.	.	.	.
COc1cc(NC(=O)C2CCN(S(=O)(=O)c3ccc4c(c3)oc(=O)n4C)CC2)cc(OC)c1	.	4.8%	.	.	i	i
O=C(C1CCCN(S(=O)(=O)c2ccccc2[N+](=O)[O-])C1)N1CCN(c2ccccc2)CC1 (stereo not drawn)	-10.6%	5.9%	19.8%	-5.1%	5.8µM*	i
CC1CCCCN1C(=O)c1ccc2c(c1)N(Cc1ccc(Cl)cc1)C(=O)c1ccccc1S2=O (stereo not drawn)	.	1.8%	.	.	i	?
Cc1ccccc1-n1c(C)n[nH]c1=S	9.2µM*	-0.8%[38.3 µM]	14.6µM*	-6.3%	i	i
Cc1[nH]c2ccccc2c1/C=N/NC(=O)c1cccs1	19.7%	-1.5%	-34.7%	0.1%	?	i
O=C(Oc1c(CN2CCOCC2)cc(Cl)c2cccnc12)c1ccccc1	?	-1.3%	8.2µM*	0.8%	?	?
Cc1ccc(CSc2nc3ccc(NC(=O)COc4ccccc4)cc3s2)cc1	.	1.4%	.	.	?	i
COc1ccc2cc1Oc1ccc(cc1)CC1c3c(cc(OC)c4c3Oc3cc5c(cc3O4)CCNC5C2)CCN1C (stereo not drawn)	?	-1.1%	-0.1%	2.5%	?	16.4µM*
CC(C)(C)c1ccc(/C=N/NC(=S)NC2CCCCC2)cc1	16.4µM*	?	?	-0.5%	?	?
COCCNC(=O)CCC(=O)N1Cc2cccc(OC)c2Oc2ncccc21	.	-0.5%	.	.	i	i
Cc1cc(C)cc(N2CC(c3nc(-c4cccc(Cl)c4)no3)CC2=O)c1 (stereo not drawn)	.	2.3%	.	.	i	i
SMILES	MCF10A rerep	PINK1 modulator	SW480 rereplic	PTAP TSG101 blk	KB-V1 cytotox	KB-3-1 tox
CCC(C)n1c(SCC(=O)Nc2ccccc2C(=O)OC)nc2ccsc2c1=O (stereo not drawn)	.	-0.5%	.	.	.	.
O=C1Nc2ccccc2-n2nnnc2C1N1CCN(c2ccccn2)CC1 (stereo not drawn)	.	.	.	.	?	i
C[C@@]12C(=O)Nc3ccccc3C(=O)N1[C@H]1c3cc(Br)ccc3OC[C@@H]1[C@@H]2c1ccccc1	3.26µM*	3.9%	?	0.5%	i	?
CCN(CC)CCCNc1ncnc2ccccc12	11.4%	-0.3%	-5.4%	-1.7%	i	i
COC(=O)c1ccc2nc(Nc3nc4c(F)cc(F)cc4s3)sc2c1	2.31µM*	?	0.231µM*	3.6%	i	?
CCNC(=O)/C(C#N)=C/c1c(N2CC(C)OC(C)C2)nc2ccccn2c1=O (stereo not drawn)	12.9%	0.5%	11.5%	0.7%	?	i
COc1ccc(C2=C(C)C(N3CCC(C(=O)Nc4cc(C)ccc4C)CC3)=NS2(=O)=O)cc1	.	3.3%	.	.	i	i
COc1ccc(/C=N/NC(=O)CCCOc2ccc(Cl)cc2Cl)cc1[N+](=O)[O-]	1.5%	8.6%	-7.1%	-0.2%	20.6µM*	?
Cc1cccn2c(=O)c(/C=C(\C#N)C(=O)NC3CCS(=O)(=O)C3)c(N3CC(C)OC(C)C3)nc12 (stereo not drawn)	1.84µM*	0.1%	?	-2.4%	i	?
COc1cc(S(=O)(=O)Nc2cccc(C)c2)ccc1NC(=O)c1cccnc1	?	2.3%	-59.0%	-3.9%	20.6µM*	?
COc1ccc(CCCNC(=O)C2Cc3c(-c4cccc(NC(C)=O)c4)ccnc3O2)cc1 (stereo not drawn)	.	4.9%	.	.	?	6.51µM*
COc1ccccc1N1CCN(C(=O)/C=C/c2ccc(C)cc2)CC1	23.1µM*	2.3%	3.3%	-1.5%	16.4µM*	i
Cc1ccc2ncc(C(=O)N3CCN(c4ccccc4F)CC3)c(=O)n2c1	.	-2.0%	.	.	?	i
Cn1nc(C(=O)Nc2nc(-c3ccccn3)cs2)c2ccccc2c1=O	15.8%	?	1.2%	-3.3%	1.3µM*	i
CCN(CC)CCn1c(-c2ccccc2)csc1=Nc1ccccc1	.	28.2µM*	.	.	?	i
COc1ccc(-c2nn(-c3ccccc3)cc2/C=N/N=C(N)N)cc1OC	?	-4.4%	?	8.6%	i	?
COc1ccc(CCN2C(=O)C=CC2=O)cc1OC	4.61µM*	-1.3%	7.31µM*	-1.5%	?	i
NC(CSCSCC(N)C(=O)O)C(=O)O (stereo not drawn)	.	0.6%	.	.	.	.
CCOC(=O)Cc1cnc(NC(=O)CSc2nc(C)cc(C)n2)s1	3.8%	1.5%	-3.8%	-2.4%	?	i
Cn1c(N2CCOCC2)c(/C=N/OC(=O)c2ccc(F)cc2)c2ccccc21	27.3%	1.3%[38.3 µM]	?	-6.8%	?	4.11µM*
CCCCc1c(C)c(C#N)c2[nH]c3ccccc3n2c1=O	18.4µM*	39.8µM*	-1.5%	-1.2%	?	?
Cc1ccc(/C=C/C(=O)N2CCC(Cc3ccccc3)CC2)cc1	?	3.5%	-2.1%	-7.7%	20.6µM*	i
Cc1cc(/C=N/NC(=O)c2ccccc2F)c(C)n1-c1ccccc1	1.9%	6.7%	-5.6%	2.5%	i	i

Compound activity from PubChem.
